Experimental data from ChEMBL document CHEMBL1961873, “Compounds: GSK PKIS; Assays: Nanosyn kinase panel” (2012).

Legend:
[1] = target: Tyrosine-protein kinase Fyn (Homo sapiens) (UniProt P06241); details: at 1 µM
[2] = target: Tyrosine-protein kinase HCK (Homo sapiens) (UniProt P08631); details: at 0.1 µM
[3] = target: Tyrosine-protein kinase HCK (Homo sapiens) (UniProt P08631); details: at 1 µM
[4] = target: Insulin-like growth factor 1 receptor (Homo sapiens) (UniProt P08069); details: at 0.1 µM
Sequence of Insulin-like growth factor 1 receptor (Homo sapiens) (P08069 31-736 limits assumed): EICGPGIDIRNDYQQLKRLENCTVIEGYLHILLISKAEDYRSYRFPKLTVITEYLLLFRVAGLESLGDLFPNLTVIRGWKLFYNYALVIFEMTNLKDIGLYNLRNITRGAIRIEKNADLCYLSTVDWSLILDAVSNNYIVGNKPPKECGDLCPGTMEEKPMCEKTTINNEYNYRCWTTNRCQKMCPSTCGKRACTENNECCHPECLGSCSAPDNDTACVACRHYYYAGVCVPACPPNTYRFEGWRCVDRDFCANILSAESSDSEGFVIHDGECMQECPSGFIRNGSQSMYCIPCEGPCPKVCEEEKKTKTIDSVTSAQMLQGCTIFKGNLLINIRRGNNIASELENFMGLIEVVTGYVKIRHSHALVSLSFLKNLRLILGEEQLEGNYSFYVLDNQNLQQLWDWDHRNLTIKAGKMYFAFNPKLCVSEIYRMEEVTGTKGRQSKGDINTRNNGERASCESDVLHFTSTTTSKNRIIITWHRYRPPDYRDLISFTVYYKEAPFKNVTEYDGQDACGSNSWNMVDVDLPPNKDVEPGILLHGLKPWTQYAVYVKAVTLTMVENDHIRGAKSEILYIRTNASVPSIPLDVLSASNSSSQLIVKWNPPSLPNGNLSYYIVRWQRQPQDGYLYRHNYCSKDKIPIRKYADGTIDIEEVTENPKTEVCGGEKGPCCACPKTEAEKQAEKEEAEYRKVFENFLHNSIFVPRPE
Sequence of Insulin-like growth factor 1 receptor (Homo sapiens) (P08069 741-1367 limits assumed): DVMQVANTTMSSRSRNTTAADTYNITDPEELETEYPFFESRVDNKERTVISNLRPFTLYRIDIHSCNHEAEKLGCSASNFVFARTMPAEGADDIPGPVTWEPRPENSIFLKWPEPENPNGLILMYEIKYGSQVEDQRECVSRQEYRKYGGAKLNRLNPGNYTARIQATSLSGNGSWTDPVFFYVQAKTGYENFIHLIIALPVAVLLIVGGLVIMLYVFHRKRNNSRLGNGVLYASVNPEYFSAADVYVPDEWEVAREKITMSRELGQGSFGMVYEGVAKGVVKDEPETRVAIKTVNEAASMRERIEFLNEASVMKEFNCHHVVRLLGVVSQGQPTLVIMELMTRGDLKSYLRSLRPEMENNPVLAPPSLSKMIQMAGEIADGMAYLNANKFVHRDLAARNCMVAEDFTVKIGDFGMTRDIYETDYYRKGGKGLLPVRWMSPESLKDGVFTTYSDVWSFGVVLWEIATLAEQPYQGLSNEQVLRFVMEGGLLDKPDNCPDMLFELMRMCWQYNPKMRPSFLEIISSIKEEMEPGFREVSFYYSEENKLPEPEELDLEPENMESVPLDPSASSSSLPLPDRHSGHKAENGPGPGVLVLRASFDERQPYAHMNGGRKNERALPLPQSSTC

[5] = target: Insulin-like growth factor 1 receptor (Homo sapiens) (UniProt P08069); details: at 1 µM
[6] = target: Insulin receptor (Homo sapiens) (UniProt P06213); details: at 0.1 µM
Sequence of Insulin receptor (Homo sapiens) (P06213 28-758 limits assumed): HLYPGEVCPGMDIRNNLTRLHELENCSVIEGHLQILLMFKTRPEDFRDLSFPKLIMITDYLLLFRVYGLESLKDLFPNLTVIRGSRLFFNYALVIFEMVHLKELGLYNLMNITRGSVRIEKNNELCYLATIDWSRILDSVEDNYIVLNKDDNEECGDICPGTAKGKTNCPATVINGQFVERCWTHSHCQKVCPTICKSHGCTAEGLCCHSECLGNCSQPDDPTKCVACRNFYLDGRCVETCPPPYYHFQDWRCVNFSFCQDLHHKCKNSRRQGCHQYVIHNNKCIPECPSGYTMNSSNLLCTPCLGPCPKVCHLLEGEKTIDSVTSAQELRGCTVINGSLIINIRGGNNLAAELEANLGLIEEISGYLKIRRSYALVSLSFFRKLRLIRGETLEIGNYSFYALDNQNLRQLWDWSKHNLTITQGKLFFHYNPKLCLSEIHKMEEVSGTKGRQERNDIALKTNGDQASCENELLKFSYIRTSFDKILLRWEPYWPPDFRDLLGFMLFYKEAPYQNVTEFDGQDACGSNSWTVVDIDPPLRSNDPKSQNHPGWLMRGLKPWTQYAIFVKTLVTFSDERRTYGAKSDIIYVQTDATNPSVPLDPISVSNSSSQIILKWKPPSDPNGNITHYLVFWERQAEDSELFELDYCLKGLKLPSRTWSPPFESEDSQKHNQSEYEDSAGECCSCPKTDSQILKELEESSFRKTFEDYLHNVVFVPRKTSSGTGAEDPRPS
Sequence of Insulin receptor (Homo sapiens) (P06213 763-1382 limits assumed): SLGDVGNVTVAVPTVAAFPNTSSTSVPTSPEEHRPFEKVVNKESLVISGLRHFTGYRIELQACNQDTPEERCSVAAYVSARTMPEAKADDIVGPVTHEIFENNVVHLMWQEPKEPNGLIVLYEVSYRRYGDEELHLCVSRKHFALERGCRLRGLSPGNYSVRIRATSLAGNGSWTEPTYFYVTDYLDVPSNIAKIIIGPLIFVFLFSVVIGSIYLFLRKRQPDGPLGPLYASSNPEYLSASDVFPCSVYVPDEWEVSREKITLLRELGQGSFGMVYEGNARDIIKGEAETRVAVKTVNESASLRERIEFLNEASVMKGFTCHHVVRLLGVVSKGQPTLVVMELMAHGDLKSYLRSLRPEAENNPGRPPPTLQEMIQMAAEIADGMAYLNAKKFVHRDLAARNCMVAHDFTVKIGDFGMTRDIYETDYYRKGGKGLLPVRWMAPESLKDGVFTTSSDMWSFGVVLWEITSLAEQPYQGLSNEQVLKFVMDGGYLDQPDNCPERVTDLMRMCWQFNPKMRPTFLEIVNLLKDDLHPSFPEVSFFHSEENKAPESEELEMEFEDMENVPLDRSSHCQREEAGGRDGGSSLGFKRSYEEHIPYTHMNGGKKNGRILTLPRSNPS

[7] = target: Insulin receptor (Homo sapiens) (UniProt P06213); details: at 1 µM
[8] = target: Insulin receptor-related protein (Homo sapiens) (UniProt P14616); details: at 0.1 µM
Sequence of Insulin receptor-related protein (Homo sapiens) (P14616 27-742 limits assumed): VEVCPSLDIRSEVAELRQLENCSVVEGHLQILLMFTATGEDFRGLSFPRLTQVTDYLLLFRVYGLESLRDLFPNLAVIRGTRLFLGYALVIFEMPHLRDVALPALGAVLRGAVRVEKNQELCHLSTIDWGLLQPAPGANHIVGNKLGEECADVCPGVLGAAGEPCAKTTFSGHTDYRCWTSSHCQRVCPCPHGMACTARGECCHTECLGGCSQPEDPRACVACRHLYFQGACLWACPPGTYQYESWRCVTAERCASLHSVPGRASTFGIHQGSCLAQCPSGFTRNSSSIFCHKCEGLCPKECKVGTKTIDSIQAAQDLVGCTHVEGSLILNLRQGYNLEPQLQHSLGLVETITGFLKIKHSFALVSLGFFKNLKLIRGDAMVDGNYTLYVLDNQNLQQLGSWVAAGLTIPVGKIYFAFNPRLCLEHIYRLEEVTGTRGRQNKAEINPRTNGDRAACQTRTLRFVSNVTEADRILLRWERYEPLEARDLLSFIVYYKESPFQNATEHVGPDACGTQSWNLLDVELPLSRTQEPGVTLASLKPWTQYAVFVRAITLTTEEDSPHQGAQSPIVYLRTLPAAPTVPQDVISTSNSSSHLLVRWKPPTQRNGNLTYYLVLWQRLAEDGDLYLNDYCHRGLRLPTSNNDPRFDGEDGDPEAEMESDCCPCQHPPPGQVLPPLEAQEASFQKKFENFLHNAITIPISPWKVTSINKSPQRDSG
Sequence of Insulin receptor-related protein (Homo sapiens) (P14616 747-1297 limits assumed): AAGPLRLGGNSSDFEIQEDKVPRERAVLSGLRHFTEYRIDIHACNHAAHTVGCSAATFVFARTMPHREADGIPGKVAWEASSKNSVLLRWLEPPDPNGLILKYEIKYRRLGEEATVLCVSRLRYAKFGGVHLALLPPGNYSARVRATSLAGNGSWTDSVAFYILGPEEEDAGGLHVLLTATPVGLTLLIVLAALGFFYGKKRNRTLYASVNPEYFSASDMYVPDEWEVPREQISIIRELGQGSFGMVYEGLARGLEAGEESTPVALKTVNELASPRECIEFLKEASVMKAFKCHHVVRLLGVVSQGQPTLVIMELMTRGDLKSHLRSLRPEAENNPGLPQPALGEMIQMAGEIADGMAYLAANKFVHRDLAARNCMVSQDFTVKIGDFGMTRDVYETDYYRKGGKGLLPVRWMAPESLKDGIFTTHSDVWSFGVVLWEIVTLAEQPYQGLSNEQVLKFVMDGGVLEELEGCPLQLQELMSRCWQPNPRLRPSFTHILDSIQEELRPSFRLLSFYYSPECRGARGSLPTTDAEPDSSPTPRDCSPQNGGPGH

[9] = target: Insulin receptor-related protein (Homo sapiens) (UniProt P14616); details: at 1 µM
[10] = target: T1, Tyrosine-protein kinase ITK/TSK (Homo sapiens) (UniProt Q08881); details: at 0.1 µM;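 further: mean percent inhibition of ITK from the GSK PKIS screen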
T1 sequence (whole entry): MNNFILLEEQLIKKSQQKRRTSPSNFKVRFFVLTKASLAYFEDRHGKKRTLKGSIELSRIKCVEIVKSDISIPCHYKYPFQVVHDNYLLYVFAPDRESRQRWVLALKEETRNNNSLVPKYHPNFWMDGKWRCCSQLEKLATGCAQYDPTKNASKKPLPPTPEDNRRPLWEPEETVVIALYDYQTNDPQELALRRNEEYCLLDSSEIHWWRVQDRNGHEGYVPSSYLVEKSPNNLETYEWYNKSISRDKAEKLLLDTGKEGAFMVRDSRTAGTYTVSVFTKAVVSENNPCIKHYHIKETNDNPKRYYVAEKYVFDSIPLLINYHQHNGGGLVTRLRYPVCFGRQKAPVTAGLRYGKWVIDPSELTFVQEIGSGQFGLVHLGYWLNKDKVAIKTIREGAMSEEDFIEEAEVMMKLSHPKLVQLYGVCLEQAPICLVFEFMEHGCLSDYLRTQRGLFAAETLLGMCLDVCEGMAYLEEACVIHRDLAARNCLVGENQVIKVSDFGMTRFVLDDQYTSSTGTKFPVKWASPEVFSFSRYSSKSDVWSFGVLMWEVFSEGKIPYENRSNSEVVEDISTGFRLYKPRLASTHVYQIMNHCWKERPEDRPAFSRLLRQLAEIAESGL

Sequence of Tyrosine-protein kinase Fyn (Homo sapiens) (P06241 2-537 limits assumed): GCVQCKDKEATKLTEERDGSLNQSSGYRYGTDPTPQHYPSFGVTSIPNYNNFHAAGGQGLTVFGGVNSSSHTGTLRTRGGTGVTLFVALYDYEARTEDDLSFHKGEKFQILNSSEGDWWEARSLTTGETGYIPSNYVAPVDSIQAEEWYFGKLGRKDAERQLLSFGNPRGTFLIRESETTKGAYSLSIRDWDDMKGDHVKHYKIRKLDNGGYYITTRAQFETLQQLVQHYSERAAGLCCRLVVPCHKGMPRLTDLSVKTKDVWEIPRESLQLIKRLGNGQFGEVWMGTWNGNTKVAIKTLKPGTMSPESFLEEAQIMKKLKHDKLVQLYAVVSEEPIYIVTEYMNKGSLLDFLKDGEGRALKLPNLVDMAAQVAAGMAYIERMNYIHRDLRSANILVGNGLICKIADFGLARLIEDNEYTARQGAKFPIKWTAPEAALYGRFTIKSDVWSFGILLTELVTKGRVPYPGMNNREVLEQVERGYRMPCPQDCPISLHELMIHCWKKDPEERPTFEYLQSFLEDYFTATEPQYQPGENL
Sequence of Tyrosine-protein kinase HCK (Homo sapiens) (P08631 2-526 limits assumed): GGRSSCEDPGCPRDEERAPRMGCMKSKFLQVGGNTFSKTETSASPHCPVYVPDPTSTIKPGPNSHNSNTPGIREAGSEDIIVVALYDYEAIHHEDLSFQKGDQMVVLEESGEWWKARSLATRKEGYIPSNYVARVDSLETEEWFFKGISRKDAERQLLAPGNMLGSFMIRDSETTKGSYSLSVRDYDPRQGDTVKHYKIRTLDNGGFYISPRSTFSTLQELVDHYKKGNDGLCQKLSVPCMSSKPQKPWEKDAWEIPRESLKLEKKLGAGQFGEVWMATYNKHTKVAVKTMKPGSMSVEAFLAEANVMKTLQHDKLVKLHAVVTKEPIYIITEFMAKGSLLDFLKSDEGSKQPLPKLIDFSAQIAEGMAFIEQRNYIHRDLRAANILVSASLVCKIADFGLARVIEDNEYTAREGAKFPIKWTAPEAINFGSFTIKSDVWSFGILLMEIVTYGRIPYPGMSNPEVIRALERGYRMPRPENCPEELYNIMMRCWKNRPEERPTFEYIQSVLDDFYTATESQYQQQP

Compound	inhibition [1]	inhibition [2]	inhibition [3]	inhibition [4]	inhibition [5]	inhibition [6]	inhibition [7]	inhibition [8]	inhibition [9]	inhibition [10]
CS(=O)(=O)Nc1ccc(N/C=C2\C(=O)Nc3ccccc32)cc1	4.85%	-0.18%	14.1%	-1.54%	5.77%	-0.48%	8.57%	-3.26%	-1.01%	-0.24%
CC(C)=Cc1cccc2c1/C(=N/Nc1ccc(S(N)(=O)=O)cc1)C(=O)N2	27.3%	2.33%	21.4%	2.45%	8.58%	1.28%	13.6%	1.95%	2.95%	0.64%
COC(=O)Nc1nc2cc(Oc3ccc(NC(=O)Nc4cccc(C(=O)O)c4)cc3)ccc2[nH]1	0.19%	0.97%	3.15%	-3.37%	-7.4%	2.72%	0.58%	1.16%	2.82%	-2.99%
CCn1c(-c2nonc2N)nc2c(C#CC(C)(C)O)nc(CN3CCCC3)cc21	3.44%	-1.79%	2.1%	-0.3%	-1.42%	0.13%	-0.45%	-1.19%	-0.92%	0.22%
Nc1nc(-c2ccc3c(c2)C(=Cc2cc(Br)c(O)c(Br)c2)C(=O)N3)cs1	8.82%	-1.41%	7.14%	-1.89%	0.82%		1.87%	-3.05%	-2.21%	0.01%
COc1cccc(-n2ncc3c(N/N=C/c4cccc(F)c4)ncnc32)c1	31.5%	5.13%	20.8%	-6.82%	-4.04%	6.33%	5.41%	0.81%	0.48%	-3.25%
CC1=C(C(=O)Nc2ccc3[nH]ncc3c2)C(c2ccc(F)cc2)NC(=O)N1 (configuration not stated)	4.69%	3.04%	2.81%	9.13%	8.59%	4.97%	4.22%	0.88%	0.72%	0.65%
Cc1ccc(NC(=O)c2ccnc(N3CCCC3)c2)cc1-c1ccc(C(=O)NCC2CC2)cc1	-1.49%	4.55%	10.7%	-4.41%	-3.36%	6.4%	11.3%	2.43%	2.2%	-1.68%
O=C1Nc2ccc(C(=O)c3ccco3)cc2C1=Cc1cc(Cl)c(O)c(Cl)c1	20.7%	5.82%	17.4%	4.15%	4.7%	5.71%	3.98%	1.08%	2.14%	1.31%
CS(=O)(=O)CCNCc1ccc(-c2ccc3ncnc(Nc4ccc(OCc5cccc(F)c5)c(C(F)(F)F)c4)c3c2)o1	2.37%	5.21%	4.98%	0.07%	1.69%	5.7%	6.44%	3.1%	2.55%	1.12%
CS(=O)(=O)CCN(CC#N)Cc1ccc(-c2ccc3ncnc(Nc4ccc(OCc5cccc(F)c5)c(Cl)c4)c3c2)o1	-3.53%	2.47%	3.04%		-4.22%	4.4%	2.93%	-0.19%	0.84%	-2.61%
COc1cc2ncn(-c3cc(OCc4ccccc4C(F)(F)F)c(C(N)=O)s3)c2cc1OC	9.2%	8.32%	29.2%		-2.72%	-1.5%	2.13%	4.32%	3.34%	-3.84%
Nc1ncnc2occ(-c3ccc(NC(=O)Nc4cccc(C(F)(F)F)c4)cc3)c12	19.9%	12%	48.8%	14.6%	15.5%	3.28%	10.5%	2.2%	5.07%	0.99%
COc1cc2ncn(-c3cc(OCc4ccccc4Cl)c(C(N)=O)s3)c2cc1OC	23.5%	4.09%	27.1%	2.22%	2.52%	4.5%	7.12%	-1.76%	0.06%	0.4%
Cc1cc(O)cc(C)c1/C=C/c1cncc(-c2nn[nH]n2)c1	52.3%	20.6%	74.9%	-3.59%	-2.05%	7.59%	8.18%	2.98%	2.21%	-2.15%
NCc1ccc(-c2nc(-c3ccc(Cl)c(O)c3)c(-c3ccncc3)[nH]2)cc1	31.8%	12.9%	55.1%	-0.62%	-0.25%	0.74%	2.07%	-0.06%	-1.54%	0.2%
NC(=O)c1cccc(Nc2nccc(Nc3cccc4[nH]ncc34)n2)c1	96.1%	64%	84.6%	-0.89%	15.5%	-2.6%	16.8%	-0.86%	0.93%	-0.33%
